According to PubChem BioAssay (Tox21):
Inconclusive results are not listed. Where a call stands in place of a potency, no number is given. Activity calls are given as the source filed them. Calls come from the whole dose curve; as a rule, active = well fitted cell-killing curve with a large enough effect in the repeat runs; inconclusive = weak or mixed curves, or effect the other way; inactive = flat fitted curve, though single readings scatter.

Assay: qHTS assay to identify small molecule agonists of the sonic hedgehog signaling (Shh) pathway - cell viability counter screen (AID 1259366); note: nearly all actives have a fitted effect of over 50% in size
Conditions: NIH/3T3 Gli1-Luc viability, CellTiter-Fluor, 24 h; series mostly up to 92.4 µM
Text: National Center for Advancing Translational Sciences [NCATS]
NIH Chemical Genomics Center [NCGC]
U.S. Environmental Protection Agency [EPA]
National Institutes of Environmental Health Sciences [NIEHS]
National Toxicology Program [NTP]
U.S. Food and Drug Administration [FDA]
The sonic hedgehog (Shh) pathway is essential for normal embryonic development. Dysregulation of the Shh pathway can cause severe developmental defects in organs. Therefore chemicals that interfere with the pathway are potential developmental toxicants. A cell line designated 3T3Gli1-Luc (DMB/OARSA/CFSAN/FDA, Laurel, MD), a NIH/3T3 derived clone containing stably integrated Gli1-Luc reporter is used to detect chemical interference of the Shh pathway, by changes in the expression of the firefly Luc gene under the control of the Gli1 transcriptional response element. This cell line was used to screen Tox21 libraries for identifying and prioritizing the potential developmental toxicants that interfere Shh pathway. The cytotoxicity of the compounds was tested in parallel by measuring the cell viability using CellTiter-Fluor assay system (Promega, Madison, WI) in the same wells.
Tox21 Assay Protocol Summary:
3T3 Gli1-Luc cells were dispensed at 2,000 per well in 5uL of culture medium into white solid bottom 1536-well plates (Greiner Bio-One, Monroe, NC) using a Multidrop Combi (Thermo Scientific, Waltham, MA) dispenser. The assay plates were incubated at 37 C and 5% CO2 for 4hr, and then 23nL of compounds dissolved in DMSO and positive control were transferred using a Pintool station (Wako, San Diego, CA). The assay plates were incubated at 37C and 5% CO2 for 24hr. For viability read, after 23hr of compound treatment, 1uL of CellTiter-Fluor reagent (Promega Corporation, Madison, WI) was added to each well of the assay plates using Flying Reagent Dispenser (FRD, Aurora Discovery, San Diego, CA) and incubated the assay plates at 37C for 1hr. The fluorescence signal was quantified using a ViewLux plate reader (Perkin Elmer, Shelton, CT).
Potency is the fitted concentration of half-maximal effect.

Question: For `CCC1(c2ccccc2)C(=O)N=C(O)NC1=O` (stereo not given), which Potency is on record?
Answer: Its Potency is “inactive”.

Question: With `Cc1cccc(C#N)c1` as the compound, how does the Potency read?
Answer: The Potency was “inactive”.

Question: Which Potency does the source give for `CNC(=O)Oc1ccc(N(C)C)c(C)c1` here?
Answer: The Potency was “inactive”.

Question: Which Potency does the source give for `C[C@]12CC[C@H]3[C@@H](CCC4=CC(=O)CC[C@@]43C)[C@@H]1CC[C@@H]2C(=O)O` here?
Answer: Its Potency is “inactive”.

Question: For `CCN(Cc1ccc(Cl)nc1)/C(=C/[N+](=O)[O-])NC`, which Potency is on record?
Answer: Its Potency is “inactive”.

Question: Which Potency does the source give for `CC1=C(C(=O)Nc2ccccc2)S(=O)(=O)CCO1` here?
Answer: Its Potency is 21.7 µM (active).

Question: For `Fc1cc(Br)ccc1CBr`, which Potency is on record?
Answer: The Potency was “inactive”.

Question: For `CC(=O)CC(c1ccc(Cl)cc1)c1c(O)c2ccccc2oc1=O` (stereo not given), which Potency is on record?
Answer: The Potency was “inactive”.

Question: With `CC1COC2(c3ccccc3Cl)c3cc(Cl)ccc3NC(=O)CN12` (stereo not given) as the compound, how does the Potency read?
Answer: The Potency was “inactive”.

Question: With `COc1cc(OC)nc(NC(=O)NS(=O)(=O)c2ncccc2OCC(F)(F)F)n1` as the compound, how does the Potency read?
Answer: Its Potency is “inactive”.

Question: For `N#CCCC#N`, which Potency is on record?
Answer: The Potency was “inactive”.

Question: For `N#CCBr`, which Potency is on record?
Answer: The Potency was “inactive”.

Question: With `CCOP(=S)(Oc1cnc(C(C)(C)C)nc1)OC(C)C` (stereo not given) as the compound, how does the Potency read?
Answer: Its Potency is “inactive”.

Question: Which Potency does the source give for `Fc1ccc(C2(Cn3cncn3)OC2c2ccccc2Cl)cc1` (stereo not given) here?
Answer: The Potency was “inactive”.

Question: For `ClC(Cl)C(Cl)Cl`, which Potency is on record?
Answer: The Potency was “inactive”.

Question: With `CCCCOP(=O)(O)OCCCC` as the compound, how does the Potency read?
Answer: The Potency was “inactive”.

Question: Which Potency does the source give for `CCCCOC(=O)c1ccccc1C(=O)O` here?
Answer: Its Potency is “inactive”.

Question: Which Potency does the source give for `CC(C1CC1)C(O)(Cn1cncn1)c1ccc(Cl)cc1` (stereo not given) here?
Answer: The Potency was “inactive”.

Question: For `ClCC(Cl)(Cl)Cl`, which Potency is on record?
Answer: Its Potency is “inactive”.

Question: For `Cc1ccccc1CO[C@@H]1C[C@@]2(C(C)C)CC[C@]1(C)O2`, which Potency is on record?
Answer: The Potency was “inactive”.

Question: Which Potency does the source give for `ClCCOCOCCCl` here?
Answer: Its Potency is “inactive”.

Question: With `O=C(CCCN1CCC(n2c(=O)[nH]c3ccccc32)CC1)c1ccc(F)cc1` as the compound, how does the Potency read?
Answer: Its Potency is “inactive”.

Question: With `OC(c1ccc(F)cc1)(c1cncnc1)c1ccccc1Cl` (stereo not given) as the compound, how does the Potency read?
Answer: The Potency was “inactive”.

Question: With `ClC(Cl)Br` as the compound, how does the Potency read?
Answer: Its Potency is “inactive”.

Question: For `NC(=O)c1cc([N+](=O)[O-])cc([N+](=O)[O-])c1`, which Potency is on record?
Answer: Its Potency is “inactive”.

Question: Which Potency does the source give for `C(CCOCC1CO1)COCC1CO1` (stereo not given) here?
Answer: The Potency was “inactive”.

Question: Which Potency does the source give for `CCC(=O)C(CCN(C)C)(c1ccccc1)c1ccccc1` here?
Answer: Its Potency is “inactive”.

Question: Which Potency does the source give for `CCC1(c2ccccc2)C(=O)NC(=O)NC1=O` here?
Answer: Its Potency is “inactive”.

Question: For `ClC(Cl)(Cl)C(Cl)(Cl)Cl`, which Potency is on record?
Answer: Its Potency is “inactive”.

Question: Which Potency does the source give for `N#CCNCC#N` here?
Answer: Its Potency is “inactive”.

Question: For `Nc1cc2c3c(c1)C(c1ccccc1)=N[C@@H](NC(=O)c1cccnc1)C(=O)N3CC2`, which Potency is on record?
Answer: The Potency was “inactive”.

Question: With `CCOP(=S)(OCC)Oc1cc(-c2ccccc2)on1` as the compound, how does the Potency read?
Answer: Its Potency is “inactive”.

Question: For `CSc1nc(N=[N+]=[N-])nc(NC(C)C)n1`, which Potency is on record?
Answer: Its Potency is “inactive”.

Question: For `C[C@]1(O)CC[C@H]2[C@@H]3CCC4=CC(=O)CC[C@]4(C)[C@@]3(F)[C@@H](O)C[C@@]21C`, which Potency is on record?
Answer: The Potency was “inactive”.

Question: Which Potency does the source give for `COc1cc(OC)nc(Sc2cccc(Cl)c2C(=O)O)n1` here?
Answer: Its Potency is “inactive”.

Question: For `O=C(Nc1ccccc1)c1ccccc1I`, which Potency is on record?
Answer: The Potency was “inactive”.

Question: For `C[N+](C)=CCl`, which Potency is on record?
Answer: The Potency was “inactive”.

Question: Which Potency does the source give for `CCCCCCI` here?
Answer: Its Potency is “inactive”.

Question: Which Potency does the source give for `Nc1cnn(-c2ccccc2)c(=O)c1Cl` here?
Answer: Its Potency is “inactive”.

Question: With `COP(=S)(OC)Oc1c(Cl)cc(C)cc1Cl` as the compound, how does the Potency read?
Answer: The Potency was “inactive”.
